High-throughput results: PubChem, National Center for Advancing Translational Sciences (NCATS)
Sampled rows, rich in hits. Any-hit rate of the full collection: about 8.7%.
Vaccinia Venus = vaccinia inhibition (Venus reporter). Vaccinia virus Venus reporter expression, fluorescence. Potency, µM (top dose mostly 36.5 µM), without a hit: at the top dose activity change, negative = inhibition, most hits filed as inhibitors. hit rate 0.46% among 330,000. AID 720580; calls by dose curve; tested in A549 cells; also: nearly all actives have a fitted effect of over 30% in size
AMA1 RON2 block = disrupts binding of P. falciparum AMA1 to RON2 | AlphaScreen AMA1-biotinylated RON2 peptide binding | AID 720542 | Potency, µM (highest dose often 58.2 µM), inactives show at the top dose activity change, negative = inhibition, most hits filed as inhibitors | hit rate 0.2% among 360,000;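 also: 0% = vehicle wells and -100% = peptide control; nearly all actives have a fitted effect of over 45% in size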
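AMA1 (3D7) with his tag at 25 nM final met compounds first, then biotinylated RON2 peptide at 25 nM; detection used donor plus acceptor beads, 10 µg/mL apiece, read by AlphaScreen after 30 min at room temperature.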
VACV mCherry inh = vaccinia inhibition (mCherry reporter); Vaccinia virus mCherry reporter infection, fluorescence; Potency, µM (highest dose often 36.5 µM), inactives show at the top dose activity change, negative = inhibition, actives largely listed as inhibitors; hit rate 0.63% among 310,000; AID 720579; calls by dose curve; tested in A549 cells; also: nearly all actives have a fitted effect of over 35% in size
Pf growth 48h = P. falciparum growth inhibition at 48 hours (one generation); P. falciparum luciferase growth in erythrocytes, 48 h; Potency, µM (series often up to 28.7 µM), for the others: at the top dose activity change, negative = inhibition, usual class: inhibitors; hit rate 5.9% among 310,000; AID 504832
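Luciferase-expressing parasites in RBCs, 2% Hct / 0.1% parasitemia final; RPMI 1640 + 0.5% Albumax; 37 C, 5% CO2, one generation; luminescence read-out, lower signal = inhibition.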
Pf growth 96h = P. falciparum growth inhibition at 96 hour, primary screen for plastid delayed-death inhibitors. Potency, µM (top dose mostly 28.7 µM), for the others: at the top dose activity change, negative = inhibition, most hits filed as inhibitors. hit rate 6.9% among 320,000. AID 504834. P. falciparum luciferase reporter growth, 96 h
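Cell-based qHTS: luciferase-tagged P. falciparum in erythrocytes (2% hematocrit, 0.05% parasitemia final) incubated with compounds for 96 hours, 37 C, 5% CO2; luciferase detection reagent then added and luminescence measured.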
* = called active by the depositor; i = inactive; ? = inconclusive; . = no result given; [ ] = dose if it differs, or a comment. Unless noted, calls follow the shape of the dose curve; as a rule, active = well fitted curve in the direction sought with a large enough effect; inconclusive = small, poorly fitted or top-dose-only effect, or another doubt; inactive = no such curve, though single readings can be large; an effect the other way counts as inactive or inconclusive. Unless noted, % is scaled to controls: 0 for no effect and ±100 for the full control effect; potency is read from the fitted curve at half-maximal effect.

SMILES | Vaccinia Venus | AMA1 RON2 block | VACV mCherry inh | Pf growth 48h | Pf growth 96h
CS(=O)(=O)c1ccc(Cl)c(C(=O)O)c1 | -15.7% | -0.5% | i | 35.4% | 3.7µM*
CC(=O)c1ccc(OCc2cc(C(=O)N(C)Cc3ccccn3)no2)cc1 | -10.0% | 7.6% | i | 7.4% | 10.4µM*
O=C(C1CCCN(S(=O)(=O)Cc2ccccc2)C1)N1CCC(Cc2ccccc2)CC1 (stereo not given) | . | -8.8% | . | . | ?
O=c1c2cnn(-c3ccccc3)c2nc(-c2cccs2)n1-c1cccc(Cl)c1 | -23.7% | 1.0% | i | 13.1µM* | ?
O=C(Nc1ccc(C2=NCCN2)cc1)c1ccc(C(=O)Nc2ccc(C3=NCCN3)cc2)c([N+](=O)[O-])c1 | 8.2% | ? | -5.6% | 0.37µM* | 0.147µM*
O=C(NCc1cccs1)c1nn(-c2ccccc2Cl)nc1CO | -4.8% | . | -13.1% | . | .
CCOC(=O)c1c(NC(=O)c2c(N)n(CCCOC)c3nc4ccccc4nc23)sc2c1CCCC2 | -18.9% | -1.6% | -14.0% | ? | ?
Cc1ccccc1NC(=O)c1ccc2c(c1)N(C)CCS2 | -4.4% | -4.1% | -16.2% | 39.5% | 13.1µM*
O=C(Nc1ccc(O)c(-c2nc3ccccc3o2)c1)C1(c2ccc(Cl)cc2)CCCC1 | -13.0% | 68.4%[11.6 µM] | -4.0% | 2.33µM* | ?
COc1cccc(Cn2c(=O)n(CC3CCC(C(=O)N4CCCCC4)CC3)c(=O)c3sccc32)c1 (stereo not given) | -20.9% | . | ? | . | .
CC(=O)N1CCC(=NNc2ccnc3cc(Cl)ccc23)CC1 | 3.1% | -13.8% | -18.4% | 1.85µM* | 2.62µM*
Cc1cccc(C)c1Nc1nnc(SCc2nc3ccccc3s2)s1 | -12.4% | 0.0% | -22.0% | 110.3% | 0.0%
Cc1ccc(S(=O)(=O)Cn2nnnc2CN2CCCC3(CCCCC3)C2)cc1 | ? | 0.9% | -21.6% | 13.1µM* | .
COc1ccc(CNCCc2ccccc2F)c(OC)c1C | . | ? | . | 10.4µM* | -6.4%
Cc1cccn2c(=O)c(/C=C(\C#N)C(N)=O)c(N3CCN(Cc4ccc5c(c4)OCO5)CC3)nc12 | ? | -24.6% | -11.0% | 9.28µM* | 10.4µM*
O=C(CN1CCN(CC(=O)Nc2ccccc2F)CC1)Nc1ccc(Cl)c(C(F)(F)F)c1 | -4.5% | . | -13.0% | . | .
COc1ccc(-c2nn(-c3ccccc3)cc2C(=O)NC(=S)NNC(=O)c2ccncc2)cc1 | . | 91.3% | . | ? | ?
COC(=O)C1=C(c2ccc(OCc3ccccc3)cc2)C[C@@H]2CC[C@H]1N2C(=O)NCc1ccc2[nH]ccc2c1 | -11.5% | -14.6% | -4.0% | . | .
Cc1ccc(NC(=O)CCc2nc(-c3ccccc3F)no2)c(C)c1 | 7.5% | . | -3.4% | . | .
Cc1ccccc1Nc1nnc(SCc2cc([N+](=O)[O-])cc3c2OCOC3)s1 | ? | -4.4% | -11.2% | . | 4.65µM*
O=C(Nc1ccc(O)c(-c2nc3ccccc3o2)c1)c1ccco1 | 3.2% | . | -6.2% | . | .
COc1ccc(OC)c(CNC(=O)Cc2ccc(NC(=O)N3CCCCc4ccccc43)cc2)c1 | -1.2% | . | -14.9% | . | .
O=C(NCc1nnc(SCc2ccc(C(F)(F)F)cc2)n1-c1ccccc1)C12CC3CC(CC(C3)C1)C2 | -19.1% | 4.6% | -15.1% | ? | 1.65µM*
CCn1cc(C(=O)NCCc2ccccc2)c(=O)c2cc(S(=O)(=O)N(C)C3CCCCC3)ccc21 | -8.7% | . | -8.8% | . | .
COc1ccc(N2CCN(c3c(S(=O)(=O)c4ccccc4)cnc4ccc(OC)cc34)CC2)cc1 | -19.3% | -14.4%[11.6 µM] | i | 8.28µM* | 4.15µM*
SMILES | Vaccinia Venus | AMA1 RON2 block | VACV mCherry inh | Pf growth 48h | Pf growth 96h
CCN(CC)C(=O)CSc1ncnc2c(-c3ccc(OC)cc3)nsc12 | . | . | . | 22.4% | 53.3%
Cc1cc(C(=O)COc2ccccc2C(N)=O)c(C)n1C | -5.6% | -6.4% | -7.9% | 53.9% | 0.0%
COc1ccc(NCc2cc(=O)[nH]c3ccccc23)cc1 | ? | -3.7% | -28.2% | 3.0% | 5.0%
CCCCn1c(N)c(C(=O)OCCOC)c2nc3ccccc3nc21 | -8.5% | -7.3% | -27.5% | ? | ?
O=C(CCS(=O)(=O)c1ccc2c(c1)NC(=O)CO2)NCc1ccccc1 | . | 4.1% | . | 4.8% | 13.1µM*
CCOc1ccccc1N(CC(=O)NCCSc1ccccc1)S(=O)(=O)c1ccccc1 | -20.1% | . | -20.6% | . | .
CCCCNc1c(-c2ccc(OC)c(Sc3ccc(OC)cc3)c2)nc2cnccn12 | -25.6% | 5.6% | -17.0% | . | .
Cc1ccc(Cl)cc1NC(=O)c1sc2nc(-c3ccccc3)cn2c1C | -3.1% | . | 6.8% | . | .
CC(C(=O)N1c2ccccc2CC1C)N1CCN(S(=O)(=O)c2ccccc2F)CC1 (stereo not given) | . | ? | . | 13.1µM* | ?
COc1cc(CNCCN2CCOCC2)ccc1OCc1ccc(Cl)cc1Cl | ? | -10.5% | ? | 9.28µM* | 2.33µM*
O=C(/C=C/c1ccc(S(=O)(=O)N2CCOCC2)cc1)Nc1ccc(F)c(F)c1F | -23.0% | 7.0%[11.6 µM] | -6.5% | . | .
COc1ccc2c(c1)CCc1c(C(=O)Nc3ccccc3C(F)(F)F)noc1-2 | -3.7% | . | -13.4% | . | .
O=C(Nc1ccncc1)c1cc(-c2cccc(Br)c2)nc2ccccc12 | ? | -9.4% | ? | 0.928µM* | 0.828µM*
COC(=O)c1ccccc1NC(=O)c1onc(C)c1Cl | . | 6.9% | . | 31.4% | 5.22µM*
COc1cccc(-n2nc(C(N)=O)c(O)cc2=O)c1 | -8.1% | 1.4% | i | 5.6% | 3.5%
Cc1ccccc1CC(=O)N1CCN(S(=O)(=O)c2cccs2)CC1 | . | -13.0% | . | 19.1% | ?
CN(CCCC(=O)Nc1ccc(Br)cc1F)S(=O)(=O)c1ccccc1 | . | -2.8% | . | -4.4% | 6.57µM*
Cc1ccccc1NC(=O)CSc1nc2ccc(NC(=O)CCc3ccccc3)cc2s1 | -15.4% | . | -16.8% | . | .
Cc1cc(C)nc(SCC(=O)OCN2C(=O)c3ccccc3C2=O)n1 | 2.7% | -4.9% | -14.0% | 1.85µM* | -23.6%
CCOCc1cc(CN2CCC(CCC(=O)NC3CC3)CC2)ccc1OC | . | 16.5% | . | 3.0% | 9.28µM*
Cc1oc2ccccc2c1CC(=O)NCCCN(C)C | . | -8.4% | . | 2.08µM* | 5.2%
C[C@@H]1C(NC(=O)c2ccccc2)CC2CC1C2(C)C (stereo not given in full) | -13.0% | 3.1% | 8.7% | -14.1% | 7.38µM*
N#Cc1c2c(c(NCCOCCO)n3c1nc1ccccc13)CCCC2 | -9.9% | 15.0% | -10.5% | ? | -16.2%
COc1ccc(CCNC(=O)CSc2cc(=O)n(C)c3ccccc23)cc1OC | -2.7% | . | -11.7% | . | .
CC(C)C(=O)Nc1cc2c(cc1C(=O)c1ccccc1)OCCO2 | -1.3% | 0.5% | . | ? | 1.31µM*
